Screens (PubChem BioAssay)
GPR151 activ: activators of human GPR151, primary screen, cell-based, PathHunter beta-arrestin, luminescence; AID 1508602, 2020; 650,000 tested, 1% active; activation, % at 11.2 µM; PathHunter beta-arrestin GPR151 cells; in the data active means activation above about 4.9%;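 further: 0% = median of compound wells and 100% = cells with positive control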
MITF primary: MITF inhibitors, primary screen, biochemical, AlphaScreen, human; Microphthalmia-associated transcription factor (Homo sapiens), O75030; AlphaScreen MITF homodimerization, bead proximity signal; inhibition, % at 2.6 µM; 650,000 tested, 0.91% active; in the data active means inhibition above about 50%;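 further: 0% = vehicle wells with protein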
FBW7 act: FBW7 E3 ligase activators, primary screen, biochemical, AlphaScreen, human; normalized activity (activation), % at 26.1 µM; AID 1259310, 2017; F-box/WD repeat-containing protein 7 (Homo sapiens), Q969H0; 650,000 tested, 0.13% active; AlphaScreen FBW7–phospho-cyclin E peptide binding, activator screen; in the data active means normalized activity above about 1.9%;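 further: purified mutant Fbw7 with reduced substrate affinity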
TEAD-YAP block: TEAD-YAP interaction inhibition, primary screen, TEAD-YAP interaction inhibitor project, luminescence, HEK-TIYL cells. TEAD-Gal4/YAP UAS-luciferase luminescence. 640,000 tested, 1.4% active. inhibition, % at 9.12 µM; in the data active means inhibition above about 32%;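 further: 0% = median of test compound wells and 100% = reference inhibitor wells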
GPR151 confirm: GPR151 activators, triplicate retest, confirmation, cell-based, PathHunter beta-arrestin, luminescence; shares compounds with GPR151 activ; GPR151 PathHunter beta-arrestin cells, 90 min; % of EA-reagent control over plate median; activation, % at 11.2 µM; 6,700 tested, under 10 active; AID 1508609, 2020;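 active means mean percent activation across replicates above the confirmation screen cutoff of 4.91%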
GPR119 ag: GPR119 activators in beta-arrestin cells, counter-screen for GPR151 activator project, cell-based, PathHunter beta-arrestin, luminescence, triplicate; shares compounds with GPR151 activ; 90 min; 0 = compound-well median, 100 = enzyme-acceptor control; activation, % at 11.2 µM; 6,700 tested, 0.3% active;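 active means mean percent activation in the counterscreen above 29.09%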;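 further: counterscreen on off-target GPR119 to flag nonselective hits from the GPR151 activator screen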
Target sequence (Q8TDV5 whole entry, looked up): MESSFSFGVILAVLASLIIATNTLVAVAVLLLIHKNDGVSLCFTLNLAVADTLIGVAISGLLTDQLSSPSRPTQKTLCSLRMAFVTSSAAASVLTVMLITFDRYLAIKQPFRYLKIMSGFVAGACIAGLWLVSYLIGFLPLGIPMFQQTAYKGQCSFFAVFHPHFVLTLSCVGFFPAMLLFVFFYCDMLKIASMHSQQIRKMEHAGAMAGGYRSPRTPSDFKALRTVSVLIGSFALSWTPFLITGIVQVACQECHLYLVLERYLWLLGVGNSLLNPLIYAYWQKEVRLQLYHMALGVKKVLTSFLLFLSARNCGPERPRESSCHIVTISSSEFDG
An asterisk follows results filed as active; / = no result shown; ! = not active in a repeat. Most compounds without a hit are left out; they make up all but 3.5% or so of the library.

SMILES	GPR151 activ	MITF primary	FBW7 act	TEAD-YAP block	GPR151 confirm	GPR119 ag
CC1=C/C(=N\OS(=O)(=O)c2ccccc2)C(C(C)C)=CC1=O	8.5*	19.9	-0.1	-8.6	0.4	20.1
Clc1nc(NCc2ccccc2)c2ncn(-c3ccccc3)c2n1	5.0*	5.0	0.0	-18.5	2.1	-4.5
CCOC(=O)N1CCC(N2CCCC(Cc3ccccc3)(C(=O)OCC)C2)CC1 (centres undefined)	1.6	6.1	-0.1	12.3	/	/
COc1cccc(CN2CCOCC2)c1	-0.1	-1.6	0.1	6.7	/	/
Cc1ccccc1NC(=O)Cn1nc(C)n2cccc2c1=O	8.6*	6.5	0.0	3.6	-0.8	-11.7
OCc1ccccc1-c1cnn2c(N3CCC[C@H]3CO)ccnc12	0.4	-20.6	-0.6	-16.7	/	/
Cc1cccc(C(=O)N2CC(C)CC(C)C2)c1 (centres undefined)	5.6*	8.9	0.2	6.0	0.8	12.4
COc1cccc(CN2CCN(Cc3ccco3)CC2)c1OC	-2.0	41.9	-0.2	-6.9	/	/
C=CCOc1ccc(/C=N/NC(=O)CSc2nc(C)cc(C)n2)cc1OCC	11.5*	11.6	0.5	4.1	0.7	4.2
O=C1NC(NS(=O)(=O)c2ccccc2)(C(F)(F)F)C(=O)N1c1ccc(Cl)cc1 (centres undefined)	5.9*	-7.0	-0.1	4.2	0.5	10.8
Cc1ccc(N2CC(C(=O)Nc3ccccc3C(=O)NCCc3ccccc3)CC2=O)cc1 (centres undefined)	5.3*	9.2	0.1	-10.5	-0.9	-8.2
Cc1cc(-c2ccccc2)n(-c2cc(Nc3ccccc3)ncn2)n1	5.1*	5.0	0.2	-0.1	0.9	6.3
CCN(CC)c1nc(Nc2ccccc2)nc(Nc2ccc(-n3ccnc3)cc2)n1	6.6*	7.9	0.4	-6.5	0.1	3.9
O=c1c2ccccc2nc(SCc2ccncc2)n1CC1CCCO1 (centres undefined)	6.2*	-2.1	-0.1	4.7	1.2	16.4
COC(=O)c1c(NC(C)=O)c2c(C)c(C)sc2n1Cc1cccc(OC)c1	-0.1	-4.3	-0.2	0.0	/	/
CCc1ccc(CN2CCN(C(C)C)C(CCO)C2)o1 (centres undefined)	-0.9	5.7	-0.2	-0.4	/	/
CCOc1ccc(-c2nc(Cn3c(=O)n(C(C)C)c(=O)c4ccccc43)c(C)o2)cc1	-1.0	-9.3	0.1	-2.2	/	/
Cc1ccc(NC(=O)CSc2cn(Cc3ccc(F)cc3)c3ccccc23)cc1	7.0*	5.5	-0.1	-1.8	-1.2	-3.6
COc1cccc(NC(=S)Nc2ccccc2OC)c1	12.8*	15.9	-0.2	-8.0	0.5	-1.4
COc1ccc(OC)c(Cc2nnc(CCC(=O)N3CCCCC3c3ccccn3)o2)c1 (centres undefined)	0.0	6.0	0.0	-20.7	/	/
Cc1ccccc1N1C(=O)NC(=O)/C(=C\c2ccc(O)c(O)c2)C1=O	-0.1	44.9	-0.2	-4.5	/	/
COc1ccc(CCN2CCC(Nc3nc4ccccc4n3Cc3ccc(F)cc3)CC2)cc1	9.2*!	-2.9	-0.2	4.8	1.6	-0.8
Cc1ccc(NC(=O)C(C)N2C(=O)c3ccccc3C2=O)cc1C (centres undefined)	6.3*	-2.4	0.0	3.3	-0.2	-8.0
CCN1CCSc2ccc(C(=O)NCC3CCCO3)cc21 (centres undefined)	8.1*	5.7	0.1	-4.7	-0.5	-6.1
CC(C)NC(=O)CN1CCC2(CC1)Nc1ccccc1-n1cccc12	2.4	1.2	-0.2	-6.0	/	/
SMILES	GPR151 activ	MITF primary	FBW7 act	TEAD-YAP block	GPR151 confirm	GPR119 ag
CCCC1CCc2c(sc(NS(=O)(=O)c3ccc(NC(C)=O)cc3)c2C(N)=O)C1 (centres undefined)	10.0*	5.9	-0.1	1.3	-0.4	-9.2
OC1CCN(Cc2ccc3ccccc3c2)CC1	0.9	-1.1	0.0	4.2	/	/
COc1cccc(CN2CCc3nnc(CCNC(=O)C4CCCO4)n3CC2)c1 (centres undefined)	6.3*	-15.6	-0.1	-9.1	0.0	5.3
COc1ccc(NC(=O)C2CC(=O)NC(Nc3ccc(C)cc3C)=N2)cc1 (centres undefined)	12.0*	6.9	0.0	7.4	0.6	-12.8
CCCNC(=O)c1cncc(-c2cccc(N)c2)c1	-0.1	-1.8	0.1	5.8	/	/
O=C(NCCc1ccccc1)c1ccc(OC2CCN(C(=O)C3CC3)CC2)cc1	0.3	-7.3	-0.1	-10.5	/	/
CCn1c(SCc2nc(-c3cccs3)no2)nnc1-c1ccco1	6.9*	-139.1	0.0	-2.7	-0.1	6.9
CCOC(=O)C1=CN(C(C)C)C=C(C(=O)OCC)C1c1cc(Br)c(OC)c(OC)c1	-0.5	-3.1	-0.1	-0.7	/	/
COc1ccc(CN2CCN(C(=O)c3cccc4ccccc34)CC2)cc1OC	0.7	44.3	-0.1	-1.7	/	/
C=CCc1cc2c(C)cc(=O)oc2c(I)c1O	7.1*	14.1	0.5	-14.8	1.1	6.4
COc1ccc(N(Cc2cccs2)C(=O)CCl)cc1	-1.4	7.1	-0.2	22.7	/	/
Cc1cc(NC(=O)/C(=C/c2cccc([N+](=O)[O-])c2)NC(=O)c2cccs2)ccc1Br	0.9	-10.7	0.1	2.4	/	/
O=C(N/N=C/c1cc([N+](=O)[O-])ccc1O)C12CC3CC(CC(C3)C1)C2	5.1*	0.3	0.0	4.1	-0.2	6.9
O=C1Nc2ccc3ccccc3c2C(c2ccccc2)N1 (centres undefined)	9.1*	1.2	0.8	15.9	-0.8	-12.7
CC(=O)c1ccc(NC(=O)NS(=O)(=O)c2ccc(C)cc2)cc1	5.4*	0.1	-0.2	-6.5	0.5	6.7
COc1cccc(-n2nnc3c(=O)n(Cc4ccccc4C)cnc32)c1	1.4	-5.2	-0.1	4.8	/	/
Cc1cc(Cl)ccc1NC(=O)c1ccc(O)cc1	-0.5	-9.8	-0.1	-44.5	/	/
O=C(COc1ccccc1)N1CCN(C(=O)c2cccc(Cl)c2)CC1	-1.4	7.5	0.1	5.5	/	/
COc1ccccc1CN1CCC(C(=O)NCC(C)C)CC1	-0.9	1.2	-0.2	1.7	/	/
COc1ccc(NC2CC(=O)N(c3ccc(Cl)c(C(F)(F)F)c3)C2=O)cc1 (centres undefined)	6.0*	2.9	0.0	14.7	-0.4	-8.4
